Assay results taken from PubChem BioAssay (NCI).
The panel holds about 79,000 compounds, 15% with a hit somewhere; the sample as a whole holds those more often. No stated cut-off is given here; in the data, active means growth inhibition above about 70%; inactive means the rest.

Legend:
[1] = NCI Yeast Anticancer Drug Screen. Data for the rad52 strain (AID 147);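 further: 0% = growth of vehicle-treated control cultures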; conditions: S. cerevisiae rad52 mutant growth inhibition, hits give high values
Method in brief: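 Genetically altered yeast (DNA damage repair defect) treated with compound; inhibition calculated relative to vehicle.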

[2] = NCI Yeast Anticancer Drug Screen. Data for the wt1 strain (AID 149);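 further: 0% = growth of vehicle-treated wt1 cultures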; conditions: S. cerevisiae wt1 strain (SPY 50644) growth inhibition, hits give high values
Method in brief: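 wt1 yeast, compound-treated; % growth inhibition vs vehicle control.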

[3] = NCI Yeast Anticancer Drug Screen. Data for the rad50EPP+ strain (AID 151);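 further: 0% = growth of vehicle-treated control cultures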; conditions: S. cerevisiae rad50 mutant strain, hits give high values
Method in brief: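 Strain rad50EPP+; compound exposure; % growth inhibition vs vehicle.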

[4] = NCI Yeast Anticancer Drug Screen. Data for the mgt1 strain (AID 153); conditions: S. cerevisiae mgt1 mutant growth inhibition, hits give high values
Method in brief: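 Read-out: yeast growth inhibition vs vehicle control. Strain mgt1, drawn from a panel altered in DNA damage repair or cell cycle control.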

[5] = NCI Yeast Anticancer Drug Screen. Data for the rad50 strain (AID 155);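 further: 0% = growth of vehicle-only cultures of the same strain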; conditions: S. cerevisiae rad50 strain growth inhibition, hits give high values
Method in brief: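 Genetically altered yeast (DNA repair pathway); compound treatment; growth inhibition vs vehicle ctrl.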

[6] = NCI Yeast Anticancer Drug Screen. Data for the mec2-1 strain (AID 157); conditions: S. cerevisiae mec2-1 strain, hits give high values
Method in brief: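 Cells of the genetically defined mec2-1 yeast strain are incubated with test compound. Inhibition of growth is calculated against vehicle-treated controls.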

[7] = NCI Yeast Anticancer Drug Screen. Data for the rad14 strain (AID 159);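 further: 0% = growth of vehicle-treated control cultures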; conditions: S. cerevisiae rad14 strain growth inhibition, hits give high values
Method in brief: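 Test compounds were applied to a repair-deficient yeast strain. Its growth was then compared with that of cultures given vehicle alone, and inhibition was expressed relative to those controls.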

[8] = NCI Yeast Anticancer Drug Screen. Data for the sgs1 mgt1 strain (AID 161);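 further: 0% = growth of cultures given vehicle only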; conditions: S. cerevisiae sgs1 mgt1 strain, hits give high values
Method in brief: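 Read-out: growth inhibition vs vehicle controls. Cells: mutant yeast strain deficient in DNA damage repair.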

[9] = NCI Yeast Anticancer Drug Screen. Data for the CLN2oe strain (AID 163);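 further: 0% = growth of vehicle-only control cultures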; conditions: S. cerevisiae CLN2oe strain, hits give high values
Method in brief: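 Strain altered in cell-cycle control, incubated with compound; growth compared to solvent-treated controls.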

[10] = NCI Yeast Anticancer Drug Screen. Data for the cln2 rad14 strain (AID 165);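 further: 0% = growth equal to vehicle treated cultures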; conditions: S. cerevisiae cln2 rad14 strain, hits give high values
Method in brief: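 The screen exposed genetically defined yeast (cln2 rad14) to test compounds and scored growth inhibition relative to vehicle-treated controls.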

[11] = NCI Yeast Anticancer Drug Screen. Data for the bub3 strain (AID 167); conditions: S. cerevisiae bub3 mutant strain, hits give high values
Method in brief: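 Yeast carrying a defined mutation is treated with each compound, and growth is compared with that of vehicle-exposed cells to give inhibition.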

[12] = NCI Yeast Anticancer Drug Screen. Data for the wt2 strain (AID 169);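 further: 0% = growth of vehicle-treated yeast cultures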; conditions: S. cerevisiae wt2 strain growth inhibition, hits give high values
Method in brief: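 Steps: yeast strain treated with compound; growth recorded; inhibition calculated relative to cultures given vehicle alone.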

[13] = NCI Yeast Anticancer Drug Screen. Data for the mlh1 strain (AID 171);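 further: 0% = growth of vehicle-treated control cultures of the same strain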; conditions: S. cerevisiae mlh1 strain growth inhibition, hits give high values
Method in brief: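 Yeast screen: mutant strain plus compound, growth scored against vehicle control wells.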

[14] = NCI Yeast Anticancer Drug Screen. Data for the sgs1 strain (AID 173);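 further: 0% = growth of vehicle-only control cultures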; conditions: S. cerevisiae sgs1 mutant, hits give high values
Method in brief: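 Inhibition of yeast growth served as the measure. The mutant strain was treated with each compound, and growth was normalised to cultures receiving vehicle alone.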

[15] = NCI Yeast Anticancer Drug Screen. Data for the mlh1 rad18 strain (AID 175); conditions: S. cerevisiae mlh1 rad18 strain growth inhibition, hits give high values
Method in brief: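 Compound-treated yeast growth, normalised to vehicle controls. Strain bears defined DNA repair mutations.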

[16] = NCI Yeast Anticancer Drug Screen. Data for the rad18 strain (AID 177); conditions: S. cerevisiae rad18 mutant growth inhibition, hits give high values
Method in brief: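 Inhibition values reflect reduced yeast growth compared with vehicle-treated controls, using a strain engineered with a DNA damage repair defect.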

[17] = at 5.0 µM (retest, dose inferred, filed as 0.5)
[18] = at 50.0 µM (retest, dose inferred, filed as 5.0)

Measured: growth inhibition

CC1C(c2ccccc2)SC(=N)N1C (stereo not drawn)
inactive: [1]; at 1.2 µM -1% | [1]; at 3.7 µM -3% | [1]; at 11.0 µM -2% | [1]; at 33.0 µM -1% | [1]; at 100.0 µM -4% | [2]; at 1.2 µM -1% | [2]; at 3.7 µM -1% | [2]; at 11.0 µM -2% | [2]; at 33.0 µM -1% | [2]; at 100.0 µM -1% | [3]; at 1.2 µM -2% | [3]; at 3.7 µM -2% | [3]; at 11.0 µM -2% | [3]; at 33.0 µM 0% | [3]; at 100.0 µM -1% | [4]; at 1.2 µM -1% | [4]; at 3.7 µM 0% | [4]; at 11.0 µM 0% | [4]; at 33.0 µM -1% | [4]; at 100.0 µM -1% | [5]; at 1.2 µM -2% | [5]; at 3.7 µM -46% | [5]; [17] 0% | [5]; at 11.0 µM -55% | [5]; at 33.0 µM -4% | [5]; [18] 51% | [5]; at 50.0 µM -19.9% | [5]; at 100.0 µM -4% | [6]; at 1.2 µM 0% | [6]; at 3.7 µM -1% | [6]; [17] 6% | [6]; at 11.0 µM -1% | [6]; at 33.0 µM -1% | [6]; [18] 46% | [6]; at 50.0 µM -5.6% | [6]; at 100.0 µM -1% | [7]; at 1.2 µM 1% | [7]; at 3.7 µM 2% | [7]; at 11.0 µM 2% | [7]; at 33.0 µM 3% | [7]; at 100.0 µM 2% | [8]; [17] 12% | [8]; [18] 54% | [8]; at 50.0 µM -5.35% | [9]; at 1.2 µM 4% | [9]; at 3.7 µM 1% | [9]; at 11.0 µM 4% | [9]; at 33.0 µM 4% | [9]; at 100.0 µM -2% | [10]; [17] 1% | [10]; [18] 56% | [10]; at 50.0 µM 23.4% | [11]; at 1.2 µM -3% | [11]; at 3.7 µM -2% | [11]; [17] -2% | [11]; at 11.0 µM -3% | [11]; at 33.0 µM -3% | [11]; [18] -7% | [11]; at 50.0 µM -4.4% | [11]; at 100.0 µM 0% | [12]; at 1.2 µM 1% | [12]; at 3.7 µM 8% | [12]; at 11.0 µM 0% | [12]; at 33.0 µM 0% | [12]; at 100.0 µM 0% | [13]; at 1.2 µM -1% | [13]; at 3.7 µM -2% | [13]; at 11.0 µM 0% | [13]; at 33.0 µM -1% | [13]; at 100.0 µM -1% | [14]; at 1.2 µM -1% | [14]; at 3.7 µM 0% | [14]; at 11.0 µM 1% | [14]; at 33.0 µM 1% | [14]; at 100.0 µM 0% | [15]; [17] 6% | [15]; [18] 52% | [15]; at 50.0 µM -18.4% | [16]; at 1.2 µM -1% | [16]; at 3.7 µM 1% | [16]; at 11.0 µM -2% | [16]; at 33.0 µM -3% | [16]; at 100.0 µM -4%
